Screens deposited in PubChem by National Center for Advancing Translational Sciences (NCATS).
Compounds with a hit are over-represented: about 5.3% of the library has one in this group of screens.
Tau fibril FP – blocks human tau fibril formation measured by polarization; P10636; hit rate 0.39% among 280,000; K18 P301L tau heparin fibrillization, Alexa594 FP, 6 h; Potency, µM (highest dose often 57.7 µM), for the others: top-dose activity, negative = inhibition, actives largely listed as inhibitors; also: potency is read from the fitted curve at half-maximal effect; nearly all actives have a fitted effect of over 55% in size
Target sequence (P10636 561-689 P618L limits assumed): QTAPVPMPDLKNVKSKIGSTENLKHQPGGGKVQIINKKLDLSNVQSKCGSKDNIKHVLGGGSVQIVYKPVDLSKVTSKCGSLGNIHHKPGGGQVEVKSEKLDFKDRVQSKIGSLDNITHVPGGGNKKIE
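K18 P301L tau (15 uM unlabeled/0.24 uM Alexa 594-labeled, final) + compound + heparin 20 uM final; 100 mM NaOAc pH 7; 6 hr 37 C; ThT 30 uM final added, 1 hr RT; FP ex 555/em 632 nm.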
FBPA coupling cs – coupling enzyme interference in Giardia aldolase counter-screen; coupling enzyme system counterscreen, AmpLite Red fluorescence; AID 2472; hit rate 0.67% among 290,000; activity change, negative = inhibition, % at 58.2 µM, hits read low; in the data active = activity change below about -30%
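Activity here indicates interference with the coupling reaction, not aldolase inhibition. Compounds at 57.5 uM final met coupling enzymes for 10 min at RT; substrate and AmpLite Red detection followed, with a 525/598 nm fluorescence read after 20 min.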
Sfp PPTase inh – inhibitors of Bacillus subtilis Sfp phosphopantetheinyl transferase; Potency, µM, inactives show largest response in the series, negative = inhibition, usual class: inhibitors; hit rate 3.5% among 310,000; Biochemical Sfp PPTase activity, qHTS; Q9F4F7;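 also: the enzyme is Sfp with the accession as filed and its product quenches rhodamine fluorescence; potency is read from the fitted curve at half-maximal effect; 0% = enzyme reaction without inhibitor and -100% = no enzyme wells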
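Sfp 15 nM + cpd, 15 min RT; start w/ rhodamine-CoA 5 uM, BHQ-2-YbbR 12.5 uM (final); 50 mM Hepes pH 7.6, 10 mM MgCl2, 0.01% NP-40, 0.01% BSA; read 525/598 nm at 0 and 30 min.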
Tau fluor counter – counter-screen for tau fibril formation inhibitors. hit rate 0.93% among 280,000. AID 1463. Potency, µM (titrated, usually from 57.7 µM), inactives show at the highest dose activity change, negative = decrease. tau K18 P301L Alexa594 fluorescence, heparin fibrillization; also: potency is read from the fitted curve at half-maximal effect; nearly all actives have a fitted effect of over 55% in size
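Human tau K18 P301L (15 uM unlabeled, 0.24 uM Alexa 594-labeled) in 100 mM sodium acetate pH 7 with 20 uM heparin, 6 hr at 37 C. ThT 30 uM added, 1 hr ambient; Alexa 594 FP and total fluorescence read at 555/632 nm.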
JMJD2E inh – inhibitors of human JMJD2E histone demethylase; B2RXH2; JMJD2E catalytic domain, FDH-coupled NADH fluorescence (FDH is formaldehyde dehydrogenase); Potency, µM (doses to about 57.1 µM), without a hit: top-dose activity change, negative = inhibition, most hits filed as inhibitors; hit rate 1.6% among 230,000; AID 2147; active = well fitted inhibition curve with a large enough effect, not every such curve was filed as active; inconclusive = small, poorly fitted or top-dose-only effect, or another doubt; inactive = no such curve, though single readings can be large or run the other way;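 also: potency is read from the fitted curve at half-maximal effect; 0% = wells with enzyme and -100% = buffer wells without enzyme; nearly all actives have a fitted effect of over 50% in size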
Target sequence (B2RXH2 1-337 limits assumed): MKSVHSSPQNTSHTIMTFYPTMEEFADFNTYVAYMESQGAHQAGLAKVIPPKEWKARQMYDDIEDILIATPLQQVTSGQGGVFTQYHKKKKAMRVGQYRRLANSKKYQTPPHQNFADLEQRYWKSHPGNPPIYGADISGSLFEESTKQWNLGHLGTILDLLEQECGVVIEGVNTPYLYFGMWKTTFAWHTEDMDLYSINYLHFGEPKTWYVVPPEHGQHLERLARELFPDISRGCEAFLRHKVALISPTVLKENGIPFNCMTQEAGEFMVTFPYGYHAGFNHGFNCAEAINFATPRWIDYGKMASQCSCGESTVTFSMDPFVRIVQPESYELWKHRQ
Tau ThT inhib – tau fibrillization inhibition (ThT binding); P10636; recombinant tau K18 P301L, heparin-induced fibrillization, ThT fluorescence; Potency, µM (series often up to 57.4 µM), inactives show at the top dose activity, negative = inhibition, hits mostly inhibitors; hit rate 2.1% among 270,000; AID 1460; also: potency is read from the fitted curve at half-maximal effect; nearly all actives have a fitted effect of over 55% in size
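ThT emission at 510 nm, taken 1 hr after adding 30 uM dye, quantifies aggregates formed when 20 uM heparin acts on human tau K18 P301L for 6 hr at 37 C.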
* = called active by the depositor; ? = inconclusive; . = no result given; ! = a repeat was not active; [ ] = remark or other dose. Unless noted, calls follow the shape of the dose curve; as a rule, active = well fitted curve in the direction sought with a large enough effect; inconclusive = small, poorly fitted or top-dose-only effect, or another doubt; inactive = no such curve, though single readings can be large; an effect the other way counts as inactive or inconclusive. Unless noted, % is scaled to controls: 0 for no effect and ±100 for the full control effect.

SMILES	Tau fibril FP	FBPA coupling cs	Sfp PPTase inh	Tau fluor counter	JMJD2E inh	Tau ThT inhib
COc1cccc(-n2c([S-])c(C(=O)Nc3ccc(S(=O)(=O)N4CCOCC4)cc3)[n+]3cc(C(N)=O)ccc23)c1	-15.0%	-10.5	0.0%	-27.2%	14.1µM*	-9.7%
O=C1CC(Sc2nnc(-c3ccccc3O)o2)C(=O)N1c1ccccc1 (centres undefined)	-0.7%	-1.1	56.2µM*	-15.2%	-18.3%	?
COc1ccc(C)cc1NC(=O)Cn1c(=O)ccc2cc(S(=O)(=O)N3CCC(C)CC3)ccc21	3.0%	.	.	?	.	-0.2%
O=C(Nc1ccc(S(=O)(=O)Nc2nccs2)cc1)c1cc(-c2ccccc2)nc2ccccc12	?	0.9	4.0%	?	2.8%	-13.0%
O=C(Oc1oc(-c2ccco2)nc1C=Nc1ccccc1)c1ccoc1	-26.1%	-3.4	20µM*	-6.3%	2.9%	?
CN(C)CCNC(=O)c1cc2ccccc2oc1=O	5.8%	-1.0	8.0%	4.6%	?	-4.0%
Cc1ccc(-c2nc3cnccn3c2Nc2ccc3c(c2)OCO3)o1	4.0%	5.6	35.5µM*	-26.7%	-10.7%	-17.7%
COC(=O)CCC(=O)OC1(C)C(=O)C=C2C=C(C3CC3)N(C(CO)CO)C=C2C1=O (centres undefined)	-0.1%[11.6 µM]	-38.6*!	17.3%	3.8%[11.6 µM]	?	2.1%[11.5 µM]
CC1=C/C(=N\OS(=O)(=O)c2ccccc2)C(C)=CC1=O	?	-88.3*	-10.9%	?	13.0%	14.1µM*
Cc1nnc(NC(=O)CSc2ccc(-c3ccc(Cl)cc3)nn2)s1	-6.3%	0.3	-6.0%	-9.4%	?	-17.3%
O=C(O)/C=C/c1cn(-c2ccccc2)nc1-c1ccc(-c2ccc([N+](=O)[O-])cc2)o1	-1.2%	3.6	25.1µM*	?	-3.3%	1.12µM*
COc1ccc(CC(=O)Nc2sc3c(c2C(N)=O)CCCC3)cc1	.	5.0	10.9%	.	.	.
COc1ccc(-c2csc(Nc3ccccc3)n2)cc1	6.3%	-4.6	-3.7%	28.2µM*[quencher]	5.0%	?
COc1ccc(-c2ccc(/C=N/NC(=O)c3cccnc3)o2)c([N+](=O)[O-])c1	?	3.3	-23.9%	-24.6%	5.4%	2.82µM*
COC(CN1C(=O)C(O)=C(C(C)=O)C1c1ccccn1)OC (centres undefined)	-5.0%	-7.3	79.4µM*	-0.3%	?	-2.7%
S=C(Nc1ccc2c(c1)OCO2)Nc1ccccc1Cl	-9.3%	1.0	17.8µM*	-10.8%	-0.3%	-10.7%
O=C(OCc1ccco1)c1ccc(S(=O)(=O)N2CCCCC2)cc1	-16.7%	0.6	22.4µM*	-12.9%	-3.1%	?
O=C(O)CC(c1cccc2ccccc12)n1cccc1 (centres undefined)	4.3%	.	-9.4%	-1.5%	-4.5%	-6.8%
Cc1ccc(-c2cn3nc(N4CCCC(C(=O)NCc5ccccc5F)C4)sc3n2)cc1 (centres undefined)	6.5%	.	.	-14.6%	.	?
Cc1ccccc1C1CC(=O)Oc2cc(C)c(Br)c(C)c21 (centres undefined)	-3.3%[81.3 µM]	0.2	-25.8%	-11.6%[81.3 µM]	.	-12.2%[81.4 µM]
CCN1CCN(C(=S)c2ccc(Cl)c(Cl)c2)CC1	2.0%	-1.1	15.8µM*	-5.5%	0.7%	-13.6%
COc1ccc(-c2cc(C3CCN(C(=O)OC(C)(C)C)CC3)[nH]n2)cc1	-6.3%	0.0	5.3%	-16.4%	8.5%	-13.9%
Cc1ccc(Nc2nc(C)cc(C)n2)c(C(=O)O)c1	-0.3%	.	.	6.0%	.	-7.6%
Cc1ccc(NC(=S)Nc2cccc3ccccc23)cc1F	.	-1.0	?	.	.	.
O=C(O)c1cccc(-c2ccc(/C=C3/SC(=Nc4ccccc4)N(Cc4cccnc4)C3=O)o2)c1	.	5.9	50.1µM*	.	.	.
COC(=O)\C(C(C)=O)=C(/C=C/C=C/C=C/N(C)C)N(C)C	?	-10.6	-18.0%	-24.2%	22.4µM*	15.8µM*
O=C(O)COc1ccc(OCCNC[C@H](O)COc2ccccc2)cc1	-5.0%	.	1.7%	-5.0%	.	-4.5%
